Out of some 1,400 compounds screened, about 350 (25%) were called active. Inconclusive results (about 2%) are left out. How the calls were made is not given here. Only a sample is shown. Measured potencies and affinities stand elsewhere.
Experiment: inhibitors of Clostridioides difficile proliferation – 4-point retest, confirmation (AID 1224921);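 further: plate controls were DMSO wells for no effect and levofloxacin 16 µg/mL wells for full effect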
Conditions: Clostridioides difficile clinical isolate growth, OD600, 24 h, stronger effect = lower value; at 30 µM unless noted

Max activity, inactive:
CO[C@@H]1CN(C)C(=O)c2ccc(NC(=O)c3ccc(F)cc3)cc2OC[C@@H](C)N(C(=O)c2ccc(F)cc2)C[C@@H]1C -7.95% [at 0.5 µM]
C[C@@H](NC(=O)C[C@H]1C=C[C@H](NC(=O)C2CCC2)[C@@H](CO)O1)c1ccccc1 -13.6% [at 0.5 µM]
CCC(=O)N1C[C@H](C)[C@H](OC)CN(C)C(=O)c2cc(NS(=O)(=O)CC)ccc2OC[C@H]1C -9.49% [at 1.95 µM]
C[C@H]1CN([C@@H](C)CO)S(=O)(=O)c2ccc(C#CC3CC3)cc2O[C@@H]1CN(C)Cc1ccncc1 47%
C[C@@H]1CN([C@@H](C)CO)C(=O)c2c(c3ccccc3n2C)-c2ccccc2CO[C@@H]1CN(C)Cc1cccc(C(=O)O)c1 -12.2% [at 8 µM]
Cc1ccc(F)cc1S(=O)(=O)N[C@H]1CCN(Cc2ccc(OC(C)C)cc2)C1 21.6%
COc1ccc(CN(C)C[C@H]2Oc3c(NC(=O)Nc4ccc(C(F)(F)F)cc4)cccc3C(=O)N([C@@H](C)CO)C[C@@H]2C)cc1 32.3% [at 8 µM]
COc1ccc(CN(C)C[C@@H]2Oc3c(NC(=O)Nc4ccc(C(F)(F)F)cc4)cccc3C(=O)N([C@@H](C)CO)C[C@H]2C)cc1 38%
COc1cccc(S(=O)(=O)N[C@@H]2CC[C@H](CCN)O[C@@H]2CO)c1 -11.8% [at 1.95 µM]
CNC[C@@H]1Oc2cc(C#CCC3CCCC3)ccc2S(=O)(=O)N([C@H](C)CO)C[C@H]1C 18.8% [at 8 µM]
CCS(=O)(=O)Nc1ccc2c(c1)C(=O)N(C)C[C@H](OC)[C@H](C)CN(C)[C@H](C)CO2 -7.51% [at 1.95 µM]
CCCC#Cc1ccc2c(c1)O[C@H](CN(C)Cc1ccncc1)[C@@H](C)CN([C@@H](C)CO)S2(=O)=O 18.4%
CO[C@@H]1CN(C)C(=O)c2ccc(NC(=O)C3CCC3)cc2OC[C@@H](C)N(S(=O)(=O)c2ccc(Cl)cc2)C[C@H]1C -9.7% [at 2.1 µM]
C[C@H](CO)N1C[C@H](C)[C@@H](CN(C)C(=O)Nc2ccc3c(c2)OCO3)Oc2cc(C#Cc3cccnc3)ccc2S1(=O)=O -15.3% [at 8 µM]
O=C(N[C@H]1CC[C@@H](CCNS(=O)(=O)Cc2ccccc2)O[C@@H]1CO)c1ccc2c(c1)OCO2 16.7%
CN(C)C(=O)C[C@@H]1CC[C@H](NC(=O)c2ccc(F)cc2)[C@H](CO)O1 -7.24% [at 1.95 µM]
C[C@@H](NC(=O)C[C@@H]1C=C[C@@H](NC(=O)C2CCC2)[C@H](CO)O1)c1ccccc1 -14.9%
COc1ccc(C(=O)Nc2ccc3c(c2)OC[C@@H](C)N(C(=O)C2CC2)C[C@@H](C)[C@H](OC)CN(C)C3=O)cc1 3.99% [at 35 µM]
CO[C@H]1CN(C)C(=O)c2ccc(NC(=O)c3ccccc3F)cc2OC[C@H](C)N(CC2CC2)C[C@H]1C -14.6% [at 1.95 µM]
C[C@@H]1CN([C@@H](C)CO)C(=O)Cc2cc(NS(C)(=O)=O)ccc2O[C@@H]1CN(C)Cc1ccc(-c2ccccc2)cc1 21.7%
CNC[C@@H]1Oc2cc(-c3ccccc3F)ccc2S(=O)(=O)N([C@H](C)CO)C[C@H]1C 24.6%
O=C(Cc1ccncc1)NCC[C@@H]1CC[C@H](NC(=O)C2CCC2)[C@@H](CO)O1 -11.9% [at 0.5 µM]
CN(C)C(=O)C[C@@H]1CC[C@H](NC(=O)c2ccc(F)cc2)[C@@H](CO)O1 5.78% [at 8 µM]
O=C(Cc1ccncc1)NCC[C@H]1CC[C@H](NC(=O)C2CCC2)[C@H](CO)O1 -8.69% [at 1.95 µM]
O=C(Cc1ccncc1)NCC[C@H]1CC[C@H](NC(=O)C2CCC2)[C@@H](CO)O1 -8.1% [at 35 µM]
COc1ccc(-c2ccc3c(c2)O[C@H](CN(C)Cc2cccnc2)[C@@H](C)CN([C@H](C)CO)S3(=O)=O)cc1 25.8%
C[C@@H]1CN([C@H](C)CO)C(=O)Cc2cc(NC(=O)c3ccncc3)ccc2O[C@H]1CN(C)Cc1ccc(Cl)c(Cl)c1 5.9% [at 35 µM]
O=C(N[C@@H]1C=C[C@H](CC(=O)N2CCOCC2)O[C@@H]1CO)c1cccc(F)c1 9.1% [at 8 µM]
CCCC(=O)Nc1ccc2c(c1)C(=O)N(C)C[C@H](OC)[C@@H](C)CN(CC1CCOCC1)[C@H](C)CO2 -10.3%
O=C(C[C@H]1C[C@H]2c3cc(NS(=O)(=O)c4ccc(F)cc4)ccc3O[C@H]2[C@H](CO)O1)NCc1ccc(-c2ccccc2)cc1 -6.35% [at 1.95 µM]
COCC(=O)N1[C@@H]2c3ccc(-c4ccncc4)c(=O)n3C[C@@H]2[C@@H](CO)[C@@H]1C(=O)Nc1ccccc1 -4.68% [at 0.5 µM]
C[C@H](NC(=O)C[C@@H]1C[C@@H]2c3cc(NC(=O)NC4CCCCC4)ccc3O[C@@H]2[C@H](CO)O1)c1ccccc1 -12.5% [at 1.95 µM]
C[C@H](CO)N1C[C@H](C)[C@@H](CN(C)Cc2ccc(C(F)(F)F)cc2)Oc2ccc(N(C)C)cc2CC1=O 14% [at 8 µM]
C[C@@H]1CN([C@@H](C)CO)C(=O)Cc2cc(N(C)C)ccc2O[C@@H]1CN(C)Cc1ccc(Oc2ccccc2)cc1 32.7%
C[C@@H]1CN([C@H](C)CO)C(=O)Cc2cc(N(C)C)ccc2O[C@@H]1CN(C)Cc1ccc(Oc2ccccc2)cc1 27.6% [at 35 µM]
C[C@H](CO)N1C[C@H](C)[C@@H](CN(C)Cc2ccccc2)Oc2ccc(N(C)C)cc2CC1=O 18.1%
C[C@@H]1CN([C@@H](C)CO)C(=O)Cc2cc(NC(=O)C3CC3)ccc2O[C@@H]1CN(C)Cc1ccc(Oc2ccccc2)cc1 32.9%

From PubChem BioAssay AID1224921 (Broad Institute, 2016)
